Structures are written as SMILES. The whole screen tested about 4,500 compounds, of which about 200 (4.4%) were called active.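 The calls were made as follows: active = cell survival measured by absorbance rises more than 2.5-fold over infected cells without compound; inactive = the rest.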 The entries come from a sample that favours actives as a whole.

The assay is described as follows: survival after telomere uncapping, modulators, primary screen, cell-based (AID 1259312).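 Also: virus expresses mutant telomerase RNA that uncaps telomeres and kills cells; compound added 2 days after infection so exposure lasts 3 days.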 Particulars: HCT116 + Ad-hTR-mut, MTT, 5 d; at 10 µM, hits give high values.
For the compound `CCOC(=O)c1c(NC(=O)C23CC4CC(CC(C4)C2)C3)sc2c1CCN(C(=O)OCC)C2`, the fold change is -1.15 (inactive).

Take `O=C1C=CC(=C(c2ccc(O)c(O)c2)c2ccccc2S(=O)(=O)O)C=C1O`: the fold change is 1.05 (inactive).

For the compound `O=S(=O)(c1ccccc1)N1CCN(Cc2ccc3c(c2)OCO3)CC1`, the fold change was -4.81 (inactive).

Turning to `O=S(=O)(NCc1cccnc1)c1cc(Cl)ccc1Cl`, the fold change was 3.37 (active).

Take `O=S(=O)(c1ccc(Cl)cc1)N1CCc2ccccc21`: the fold change is 4.39 (active).

On to `O=C(Nc1sc2c(c1C(=O)Nc1ccc(Br)cc1)CCC2)c1cccs1`, for which the fold change is 1.12 (inactive).

As to `O=C(Nc1ccc(I)cc1)C1CC(=O)N(C2CCCCC2)C1` (configuration not stated), the fold change was 2.18 (inactive).

For `CC(C)(C)c1ccc(-c2nnc(-c3ccc(Cl)cc3Cl)o2)cc1`, the fold change was -1.32 (inactive).

As to `O=c1c2ccccc2c2nc3c(c(-c4cccc(Br)c4)c12)c(=O)c1ccccc13`, the fold change was -1.26 (inactive).

On to `c1ccc(CC2COC(C3=N[C@@H](Cc4ccccc4)CO3)=N2)cc1` (some centres not stated), for which the fold change was 1.27 (inactive).

For `COc1ccc(-c2nn(CN3CCN(C(c4ccccc4)c4ccccc4)CC3)c(=S)n2C)cc1`, the fold change was -1.05 (inactive).

Turning to `Cc1ccc(-c2noc(COc3ccc4c(c3)OCO4)n2)cc1`, the fold change is 1.5 (inactive).

For `CCOC(=O)C1=C(C)NC2=C(C(=O)CCC2)C1c1ccc(CC)s1` (configuration not stated), the fold change is -1.61 (inactive).

For `Cc1nc2ccc3ccccc3c2s1`, the fold change was -2.18 (inactive).

As to `CSCCC(C(=O)O)N1C(=O)/C(=C2/C(=O)N(C)c3ccccc32)SC1=S` (configuration not stated), the fold change is -1.54 (inactive).

With `N#CCC(c1ccccc1)C(C#N)c1ccc(Br)cc1` (configuration not stated), the fold change was -1.3 (inactive).

As for `O=c1ccc(=O)n2n1Cc1ccccc1C2`, the fold change is 3.52 (active).

As for `CCOC(=O)C1CCN(C(=O)N2CCOCC2)CC1`, the fold change is -1.12 (inactive).

As for `NC(Cc1cc(F)ccc1F)C(=O)O` (configuration not stated), the fold change was -3.72 (inactive).

Take `O=C(O)CCn1cnnn1`: the fold change was -1.36 (inactive).

As for `O=C(C(=O)N1CCc2ccccc21)N1CCc2ccccc21`, the fold change was -1.35 (inactive).

`CCCOc1ccccc1N=c1ssc2c1-c1cc(C)c(C)cc1NC2(C)C`: the fold change is -3.58 (inactive).

For `O=c1cc(-c2ccc(O)c(O)c2)oc2cc(OC3OC(CO)C(O)C(O)C3O)cc(O)c12` (configuration not stated), the fold change is -1.76 (inactive).

Regarding `Cc1cccc(N2CCC(N=CN3CCOCC3)=N2)c1`, the fold change is 2.57 (active).

Regarding `COc1ccc(Oc2coc3cc(O)ccc3c2=O)cc1`, the fold change is -2.75 (inactive).

For the compound `Cc1csc(NC(=O)c2ccnn2C)n1`, the fold change was 1.09 (inactive).

Take `CCCCCCC1(C)OCO/C1=C\C[N+](C)(C)C` (configuration not stated): the fold change was -1.62 (inactive).

In the case of `Nc1cc2[nH]c(=O)[nH]c2cc1N`, the fold change is -1.33 (inactive).

As for `N#CC1=C(N)C(C#N)=c2s/c(=C/c3ccc(Cl)cc3Cl)c(=O)n2C1c1ccc(Cl)cc1Cl` (configuration not stated), the fold change was -1.24 (inactive).

Turning to `CCOC(=O)/C(=C\C1=CC=C([N+](=O)[O-])C1)NC(=O)c1cccc(C)c1`, the fold change is 2 (inactive).

Turning to `O=C1c2ccc([N+](=O)[O-])cc2C(=O)N1Cc1nc2ccccc2c(=O)o1`, the fold change is -5.24 (inactive).

In the case of `O=c1[nH]nc(CSCc2ccc3nsnc3c2)[nH]1`, the fold change entry was “active”.

Turning to `O=C(O)CN1C(=O)C(=O)c2cc(Br)ccc21`, the fold change was -1.45 (inactive).

On to `O=c1[nH]c2cc(NCCCO)c([N+](=O)[O-])cc2[nH]1`, for which the fold change is -1.46 (inactive).

With `COC(=O)c1nc2ccc(OC)cc2s1`, the fold change was -1.15 (inactive).

Consider `c1ccc(-c2nc3ccccc3nc2-c2ccccc2)cc1`, for which the fold change was -1.02 (inactive).

Take `CCOC(=O)c1c(NC(=O)c2cccs2)sc2c1CCCCC2`: the fold change is 1.37 (inactive).

With `O=C1CCC(=O)N1CCCCCCN1C(=O)CCC1=O`, the fold change is -1.37 (inactive).

Regarding `CN1C(=O)C2(C(C#N)=C(N)Oc3c2c(=O)n(C)c(=O)n3C)c2ccccc21` (configuration not stated), the fold change is -1.14 (inactive).

On to `NC(=O)c1cc2ccccc2o1`, for which the fold change is 2.76 (active).

Regarding `O=c1[nH]cnc2nn(-c3ccccc3)nc12`, the fold change entry was “inactive”.

In the case of `NC(CCCC(N)C(=O)O)C(=O)O` (configuration not stated), the fold change was -1.27 (inactive).

For the compound `CC(=O)C(C(C)=O)=C1OC(=O)c2ccccc21`, the fold change is 1.3 (inactive).

For `O=c1[nH]n2cc(-c3n[nH]c(-c4cnc5c(Br)c(=O)[nH]n5c4)c3[N+](=O)[O-])cnc2c1Br`, the fold change was 3.53 (active).

For `CC(=O)Nc1sc2c(c1C(=O)O)CCCC2`, the fold change was 2.88 (active).

As to `CS(=O)(=O)NCCNC(=O)c1nonc1N`, the fold change is -1.3 (inactive).

In the case of `Cc1ccc2c(c1)c1c3n2CCN(c2nc(-c4ccc(Cl)cc4)cs2)C3CCC1` (configuration not stated), the fold change was 1.42 (inactive).

In the case of `O=S(=O)(Nc1cc(Cl)cc(Cl)c1)c1cccs1`, the fold change was -1.41 (inactive).

Regarding `COC(=O)Cn1cnc([N+](=O)[O-])n1`, the fold change was -1.14 (inactive).

On to `O=[N+]([O-])c1ccc(Sc2nnnn2-c2ccccc2)c2cccnc12`, for which the fold change was -73.2 (inactive).

For the compound `CC(=O)c1c(O)c(C)c(O)c2c1OC1=CC(=O)C(C(C)=O)C(=O)[C@@]12C` (some centres not stated), the fold change is -1.06 (inactive).

Turning to `Nc1nc(SCC(=O)Nc2ccc(Br)cc2)sc1C(=O)Nc1nccs1`, the fold change was -1.48 (inactive).

`Oc1ccc2ccccc2c1C=NCCCCCCN=Cc1c(O)ccc2ccccc12`: the fold change result was “inactive”.

For `Cc1nc2ccccc2nc1C`, the fold change is -2.23 (inactive).

With `N#CC1(C#N)C(c2ccc(O)cc2)C(C(=O)c2ccccc2)N2c3ccccc3C=CC21` (configuration not stated), the fold change is 1.02 (inactive).

Turning to `O=c1[nH]c(=O)c2cc3c(=O)[nH]c(=O)c3cc12`, the fold change is 2.77 (active).

On to `CN(C)CCCN1C(=O)C(O)=C(C(=O)c2ccco2)C1c1cccs1` (configuration not stated), for which the fold change was 1.06 (inactive).

Take `c1ccc2cc(NCSCc3nc4ccccc4c4ccccc34)ccc2c1`: the fold change was -1.54 (inactive).

For the compound `Clc1nc2ccccc2nc1-c1ccccc1`, the fold change was -1.36 (inactive).

Turning to `N#Cc1cnn2cc([N+](=O)[O-])cnc12`, the fold change was -1.15 (inactive).

Regarding `CCOC(=O)C1CCN(C(C)=O)CC1`, the fold change was 3.8 (active).

Take `O=C1N=C(N2CCCC2)S/C1=C\c1ccc(Cl)cc1`: the fold change was -1.52 (inactive).

Consider `Oc1ccc(Br)cc1/C=N/c1ccccn1`, for which the fold change result was “inactive”.

`c1ccc(-c2nonc2N=Nc2nonc2-c2ccccc2)cc1`: the fold change is -1.26 (inactive).

On to `Nc1n[nH]c(-c2cccnc2)n1`, for which the fold change was 2.61 (active).

Regarding `N#Cc1c(N)nc2c(c1-c1ccc(Cl)cc1Cl)CCCCC2`, the fold change is 4.06 (active).

On to `COC1OC2COC(c3ccccc3)OC2C(O)C1O` (configuration not stated), for which the fold change was 3.25 (active).

With `O=C(O)CCc1cn(CCC(=O)O)cn1`, the fold change is 3 (active).

Regarding `COc1ccc(C(=CCl)c2ccc(OC)c(Br)c2)cc1Br`, the fold change is -2.67 (inactive).

In the case of `Clc1ccc(N=Cc2cccs2)cc1`, the fold change was 1.21 (inactive).

In the case of `c1csc(-c2nc3sc(-c4cccs4)nc3s2)c1`, the fold change was -2.65 (inactive).

As for `O=S(=O)(NCCCl)c1ccccc1`, the fold change was -1.04 (inactive).

As for `CCCN1CC=C2C(C#N)=C(N)C(C#N)(C#N)[C@H](c3ccsc3)[C@H]2C1`, the fold change is 2.9 (active).

Take `NCCCCn1ccnc1`: the fold change was 2.97 (active).

As to `N#CC1=C(N)C(C#N)=c2s/c(=C/c3cccc(F)c3)c(=O)n2C1c1cccc(F)c1` (configuration not stated), the fold change was 3.89 (active).

In the case of `O=[N+]([O-])c1ccc(N2CCCCC2)cc1N1CCOCC1`, the fold change is -1.29 (inactive).

On to `O=C(ON1C(=O)CCC1=O)ON1C(=O)CCC1=O`, for which the fold change was -1.28 (inactive).

In the case of `CNCC1COCCO1` (configuration not stated), the fold change is -2.02 (inactive).

`Oc1[nH]c(=S)sc1/C=C/C=C/C=Nc1ccccc1`: the fold change entry was “inactive”.

On to `O=S(=O)(Nc1ccc(F)c(Cl)c1)c1ccc(Cl)cc1`, for which the fold change was 2.99 (active).

Turning to `COc1ccc(-c2coc3ccc(OC4OC(COC(C)=O)C(OC(C)=O)C(OC(C)=O)C4OC(C)=O)c(OC(C)=O)c3c2=O)cc1` (configuration not stated), the fold change was -1.42 (inactive).

Consider `COc1ccc(S(=O)(=O)Nc2cc(Cl)c(Cl)cc2Cl)cc1`, for which the fold change is 3.11 (active).

Turning to `CN1CC=C2C(C#N)=C(N)C(C#N)(C#N)C(c3ccc(F)cc3)[C@H]2C1` (some centres not stated), the fold change is -37.3 (inactive).

For the compound `Cn1c(COc2ccc(C3CCCCC3)cc2)n[nH]c1=S`, the fold change was 2.92 (active).

As to `Clc1cccc(N2CCN(Cn3nnc4ccccc43)CC2)c1`, the fold change is 3.04 (active).

On to `O=c1[nH]n2cc(-c3[nH]ncc3[N+](=O)[O-])cnc2c1[N+](=O)[O-]`, for which the fold change was 4.1 (active).

Consider `O=C1NC(=O)/C(=C\c2ccc(-c3cccc(C(F)(F)F)c3)o2)S1`, for which the fold change was -1.8 (inactive).

On to `COc1ccc(C2Oc3ccccc3C3CC(c4ccccc4)=NN32)cc1` (configuration not stated), for which the fold change is -1.84 (inactive).

For `Brc1cccc(-c2nnc(SCc3ccon3)o2)c1`, the fold change was -2.29 (inactive).

Consider `CC1(C)C=Cc2c(c3ccccc3[nH]c2=O)O1`, for which the fold change is -1.4 (inactive).

For the compound `CC(C)CC(N)C(N)=O` (configuration not stated), the fold change is -2.69 (inactive).

Regarding `O=C(Nc1ccc(Cl)cc1)Nc1ccc(Cl)cc1Cl`, the fold change was -2.79 (inactive).

`O=S(=O)(c1ccc(Cl)cc1)N1CCOC1C(Cl)(Cl)Cl` (configuration not stated): the fold change is -2.17 (inactive).

Turning to `S=C(Nc1ccccc1)N1CCCCC1`, the fold change was -1.66 (inactive).

With `CC1Oc2ccc(S(=O)(=O)NCCCn3ccnc3)cc2NC1=O` (configuration not stated), the fold change was 1.47 (inactive).

On to `O=C(NCCOC1=NS(=O)(=O)c2ccccc21)C(=O)Nc1ccccc1`, for which the fold change was 1.05 (inactive).

In the case of `COc1cc2c(cc1OC)C(C(=O)O)CC(=O)N2` (configuration not stated), the fold change is -1.06 (inactive).

Regarding `O=C(CCl)N1CCc2ccccc21`, the fold change is 3.82 (active).

With `Cc1[nH][nH]c(=O)c1C1(C(C#N)C#N)C2CC3CC(C2)CC1C3` (configuration not stated), the fold change was 2.9 (active).

As to `CCCCc1ccc(-c2csc(N)c2C#N)cc1`, the fold change is -1.78 (inactive).

`c1ccc(CCn2c(CSc3nc4ccccc4o3)nc3ccccc32)cc1`: the fold change is -1.06 (inactive).

In the case of `COc1ccc(C(O)c2nccn2C)cc1OC` (configuration not stated), the fold change is -1.55 (inactive).

For `O=C(O)/C=C/c1ccc(F)c(Br)c1`, the fold change is -1.15 (inactive).

As for `Cc1ccc(-c2nc(CSc3nccc(N)n3)cs2)cc1`, the fold change was -2.25 (inactive).

On to `N#CC1=C(N)C(C#N)=c2s/c(=C/c3ccc(F)cc3)c(=O)n2C1c1ccc(F)cc1` (configuration not stated), for which the fold change is 2.25 (inactive).

In the case of `CC(=O)Nc1sc2c(c1C(N)=O)CCCCC2`, the fold change is 1.05 (inactive).

Consider `Cc1ccc(C)c(-c2c(C#N)c(N)nc3c2CCCCC3)c1`, for which the fold change is -1.2 (inactive).

As for `C=CCNC(=O)c1nn(C)c(=O)c2ccccc12`, the fold change was -1.08 (inactive).

`Cc1ccc(-c2c(C#N)c(N)nc3c2CCCCC3)s1`: the fold change is -2.73 (inactive).

Consider `Cn1cccc1/C=C1/C(=O)ON=C1c1ccccc1`, for which the fold change was -2.3 (inactive).

Regarding `CN(C)CCCN1C(=O)C(O)=C(C(=O)c2cccs2)C1c1cccs1` (configuration not stated), the fold change is -1.86 (inactive).

On to `O=C(Cn1c(C(F)(F)F)nc2ccccc21)NC1CCCCC1`, for which the fold change is -1.95 (inactive).
